Measured potencies and affinities stand elsewhere.
Test system: Escherichia coli
Settings: Concentration 20 uM; ASSAY_TEST Inhibition of Bacterial Growth; detection method Absorption (OD600); MEDIA CAMHB; plate type 384well; NBS; CORNING #3640; time 18 hr

Row | Structure (SMILES) | Inhibition
1 | CC(=O)OCC(=O)C12OC3(CCCC3)OC1CC1C3CCC4=CC(=O)C=CC4(C)C3(F)C(O)CC12C (stereo not given) | 7.38%
2 | O=c1c(O[C@@H]2O[C@H](CO)[C@H](O)[C@H](O)[C@H]2O)c(-c2ccc(O)c(O)c2)oc2cc(O)cc(O)c12 [HYPEROSIDE] | 3.89%
3 | Cc1nc(=O)c2cc(CN(C)c3ccc(C(=O)N[C@@H](CCC(=O)O)C(=O)O)s3)ccc2[nH]1 [RALTITREXED] | 2.78%
4 | CCCc1cc(=O)[nH]c(=S)[nH]1 [PROPYLTHIOURACIL] | 8.71%
5 | C[C@]12CC[C@@H]3c4ccc(O)cc4CC[C@H]3[C@@H]1CC[C@@H]2O [ESTRADIOL] | -0.2%
6 | COc1cc(N)c(Cl)cc1C(=O)N[C@@H]1CCN(CCCOc2ccc(F)cc2)C[C@@H]1OC.O [(R,S)-CISAPRIDE MONOHYDRATE] | 2.71%
7 | N[C@@H]1CONC1=O [CYCLOSERINE] | 1.47%
8 | CC(=O)O[C@]1(C(C)=O)CC[C@H]2[C@@H]3C[C@H](C)C4=CC(=O)CC[C@]4(C)[C@H]3CC[C@@]21C [MEDROXYPROGESTERONE ACETATE] | 2%
9 | CCN(CC)CCOc1ccc(C(=C(Cl)c2ccccc2)c2ccccc2)cc1.O=C(O)CC(O)(CC(=O)O)C(=O)O [CLOMIPHENE CITRATE] | 2.4%
10 | CN1CCN(C2=Nc3ccccc3Oc3ccc(Cl)cc32)CC1.O=C(O)CCC(=O)O [LOXAPINE SUCCINATE] | 4.68%
11 | Cc1ncc([N+](=O)[O-])n1CC(C)O (stereo not given) [SECNIDAZOLE] | 5.99%
12 | COc1cc(C(=O)NC2CCCNC2)cc(OC)c1OC (stereo not given) [TROXIPIDE] | 2.83%
13 | Cc1ccc(O)c([C@H](CCN(C(C)C)C(C)C)c2ccccc2)c1.O=C(O)C(O)C(O)C(=O)O [TOLTERODINE TARTRATE] | -0.28%
14 | COc1cc(C[C@@H](CO)[C@H](CO)Cc2ccc(O)c(OC)c2)ccc1O [(+)-SECOISOLARICIRESINOL] | -3.86%
15 | CC(C)[C@H](N)C(=O)OCCOCn1cnc2c(=O)nc(N)[nH]c21.Cl [VALACYCLOVIR HYDROCHLORIDE] | 2.88%
16 | CC(=O)CCCCn1c(=O)c2c(ncn2C)n(C)c1=O [PENTOXIFYLLINE] | 2.27%
17 | C#C[C@]1(O)CC[C@H]2[C@@H]3[C@H](C)CC4=C(CCC(=O)C4)[C@H]3CC[C@@]21C [TIBOLONE] | 2.02%
18 | NNCCc1ccccc1.O=S(=O)(O)O [PHENELZINE SULFATE] | 5.31%
19 | O=C(O)COCCN1CCN([C@H](c2ccccc2)c2ccc(Cl)cc2)CC1 [LEVOCETIRIZINE] | 5.57%
20 | COc1cc2nc(N(C)CCCNC(=O)C3CCCO3)nc(N)c2cc1OC (stereo not given) [ALFUZOSIN] | -0.93%
21 | CCN(CC)C(=O)[C@]1(c2ccccc2)C[C@@H]1CN.Cl [1R,2S-MILNACIPRAN HYDROCHLORIDE] | 4.64%
22 | COC(=O)C1=C(C)NC(C)=C(C(=O)OCCN(C)Cc2ccccc2)C1c1cccc([N+](=O)[O-])c1.Cl (stereo not given) [NICARDIPINE HYDROCHLORIDE] | 2.23%
23 | CO[C@H]1O[C@@H]2O[C@@]3(C)CC[C@H]4[C@H](C)CC[C@@H]([C@H]1C)[C@@]24OO3 | 13.66%
24 | O=C1C(CC[S+]([O-])c2ccccc2)C(=O)N(c2ccccc2)N1c1ccccc1 (stereo not given) [SULFINPYRAZONE] | 6.57%
25 | CC12CCC(=O)C=C1CCC1C2CCC2(C)C1CCC2(O)C(=O)CO (stereo not given) | -7.68%
26 | CC(CCCCC(=O)Nc1ccc(C(F)(F)F)cc1)NCCc1c[nH]cn1.O=C(O)/C=C\C(=O)O.O=C(O)/C=C\C(=O)O (stereo not given) | 3.85%
27 | CC(C)(C)NC(=O)[C@H]1CC[C@H]2[C@@H]3CC[C@H]4NC(=O)C=C[C@]4(C)[C@H]3CC[C@]12C [FINASTERIDE] | -5.85%
28 | Nc1ncnc2c1ncn2[C@@H]1O[C@H](CO)C[C@@H]1O.O | 1.02%
29 | CC(C[N+](C)(C)C)OC(N)=O.[Cl-] (stereo not given) [BETHANECHOL CHLORIDE] | -1.38%
30 | CCCNCC(O)COc1ccccc1C(=O)CCc1ccccc1 (stereo not given) [PROPAFENONE] | 8.72%

Source: ChEMBL document CHEMBL4513141, “CO-ADD screening of NIH (USA) - Clinical Collection” (2021)
